Laboratory results from PubChem BioAssay (NCI).
The panel holds about 79,000 compounds, 15% with a hit somewhere; the sample as a whole holds those more often. Active and inactive are the calls of the source. Rule as the data show it: active = growth inhibition above about 70%; inactive = the rest.

Columns and labels:
[1] = NCI Yeast Anticancer Drug Screen. Data for the wt1 strain (AID 149);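 also: 0% = growth of vehicle-treated wt1 cultures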; settings: S. cerevisiae wt1 strain (SPY 50644) growth inhibition, stronger effect = higher value
Outline: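 Measured: growth of wt1 yeast under compound versus vehicle treatment, reported as inhibition.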

[2] = NCI Yeast Anticancer Drug Screen. Data for the rad50EPP+ strain (AID 151);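 also: 0% = growth of vehicle-treated control cultures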; settings: S. cerevisiae rad50 mutant strain, stronger effect = higher value
Outline: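 Vehicle-normalised growth inhibition; rad50EPP+ yeast strain, altered in DNA damage repair, compound-treated.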

[3] = NCI Yeast Anticancer Drug Screen. Data for the mgt1 strain (AID 153); settings: S. cerevisiae mgt1 mutant growth inhibition, stronger effect = higher value
Outline: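 Vehicle-normalized growth inhibition is determined in mgt1 yeast, a strain selected for a defined alteration in DNA repair or cell cycle control.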

[4] = NCI Yeast Anticancer Drug Screen. Data for the rad50 strain (AID 155);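 also: 0% = growth of vehicle-only cultures of the same strain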; settings: S. cerevisiae rad50 strain growth inhibition, stronger effect = higher value
Outline: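 Growth of the mutant yeast was measured after compound exposure and referenced to vehicle-treated cultures.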

[5] = NCI Yeast Anticancer Drug Screen. Data for the mec2-1 strain (AID 157); settings: S. cerevisiae mec2-1 strain, stronger effect = higher value
Outline: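 Mutant yeast (mec2-1) grown with compound; growth inhibition relative to vehicle control reported.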

[6] = NCI Yeast Anticancer Drug Screen. Data for the rad14 strain (AID 159);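 also: 0% = growth of vehicle-treated control cultures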; settings: S. cerevisiae rad14 strain growth inhibition, stronger effect = higher value
Outline: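 Here, inhibition of yeast growth was measured after compound exposure, using a strain with a genetic defect in DNA damage repair and vehicle-treated cultures as the reference.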

[7] = NCI Yeast Anticancer Drug Screen. Data for the sgs1 mgt1 strain (AID 161);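 also: 0% = growth of cultures given vehicle only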; settings: S. cerevisiae sgs1 mgt1 strain, stronger effect = higher value
Outline: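 Yeast cells carrying a defined DNA-repair defect were exposed to test compounds. Growth inhibition was measured relative to vehicle-treated controls.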

[8] = NCI Yeast Anticancer Drug Screen. Data for the CLN2oe strain (AID 163);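 also: 0% = growth of vehicle-only control cultures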; settings: S. cerevisiae CLN2oe strain, stronger effect = higher value
Outline: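 Compounds are applied to yeast harbouring a defined cell-cycle control change; reduced growth compared with vehicle-treated controls gives the value.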

[9] = NCI Yeast Anticancer Drug Screen. Data for the cln2 rad14 strain (AID 165);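 also: 0% = growth equal to vehicle treated cultures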; settings: S. cerevisiae cln2 rad14 strain, stronger effect = higher value
Outline: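 Readout is yeast growth inhibition versus vehicle-treated controls, using a strain with cln2 and rad14 alterations exposed to compound.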

[10] = NCI Yeast Anticancer Drug Screen. Data for the bub3 strain (AID 167); settings: S. cerevisiae bub3 mutant strain, stronger effect = higher value
Outline: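 Whole-cell yeast assay. The mutant strain was incubated with compounds, and growth inhibition was determined by comparison with vehicle-treated cells.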

[11] = NCI Yeast Anticancer Drug Screen. Data for the wt2 strain (AID 169);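 also: 0% = growth of vehicle-treated yeast cultures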; settings: S. cerevisiae wt2 strain growth inhibition, stronger effect = higher value
Outline: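 Against vehicle-treated controls, the growth of yeast exposed to each compound was compared, and the inhibition was recorded.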

[12] = NCI Yeast Anticancer Drug Screen. Data for the mlh1 strain (AID 171);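 also: 0% = growth of vehicle-treated control cultures of the same strain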; settings: S. cerevisiae mlh1 strain growth inhibition, stronger effect = higher value
Outline: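 Measured: yeast growth. Reference: vehicle-treated controls. Organism: strain with a defined alteration affecting DNA damage repair or cell cycle control, treated with compound.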

[13] = NCI Yeast Anticancer Drug Screen. Data for the sgs1 strain (AID 173);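 also: 0% = growth of vehicle-only control cultures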; settings: S. cerevisiae sgs1 mutant, stronger effect = higher value
Outline: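 Each compound was added to cultures of the altered yeast strain. Growth was recorded, and inhibition was derived by comparison with vehicle controls.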

[14] = NCI Yeast Anticancer Drug Screen. Data for the mlh1 rad18 strain (AID 175); settings: S. cerevisiae mlh1 rad18 strain growth inhibition, stronger effect = higher value
Outline: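 Genetically defined yeast (DNA repair-deficient) exposed to compounds; growth inhibition determined relative to vehicle.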

[15] = NCI Yeast Anticancer Drug Screen. Data for the rad18 strain (AID 177); settings: S. cerevisiae rad18 mutant growth inhibition, stronger effect = higher value
Outline: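 Vehicle-treated cultures served as the baseline for scoring compound-induced growth inhibition in DNA-repair-mutant yeast.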

[16] = at 5.0 µM (retest, dose inferred, filed as 0.5)
[17] = at 50.0 µM (retest, dose inferred, filed as 5.0)

Measured: growth inhibition

CCCCCC(=O)c1ccc(O)cc1O
active: [1]; at 33.0 µM 91% | [1]; at 100.0 µM 99% | [2]; at 100.0 µM 98% | [3]; at 33.0 µM 93% | [3]; at 100.0 µM 99% | [4]; [16] 92% | [4]; at 33.0 µM 91% | [4]; [17] 98% | [4]; at 50.0 µM 89.2% | [4]; at 100.0 µM 97% | [5]; [16] 91% | [5]; at 33.0 µM 95% | [5]; [17] 99% | [5]; at 50.0 µM 91.8% | [5]; at 100.0 µM 99% | [6]; at 33.0 µM 90% | [6]; at 100.0 µM 98% | [7]; [17] 92% | [8]; at 33.0 µM 86% | [8]; at 100.0 µM 99% | [9]; [17] 90% | [10]; at 33.0 µM 93% | [10]; [17] 92% | [10]; at 100.0 µM 99% | [11]; at 33.0 µM 87% | [11]; at 100.0 µM 99% | [12]; at 33.0 µM 90% | [12]; at 100.0 µM 95% | [13]; at 33.0 µM 90% | [13]; at 100.0 µM 98% | [14]; [16] 97% | [14]; [17] 99% | [14]; at 50.0 µM 91.2% | [15]; at 33.0 µM 92% | [15]; at 100.0 µM 98%
inactive: [1]; at 1.2 µM -14% | [1]; at 3.7 µM -18% | [1]; at 11.0 µM -6% | [2]; at 1.2 µM 15% | [2]; at 3.7 µM 23% | [2]; at 11.0 µM 33% | [2]; at 33.0 µM 59% | [3]; at 1.2 µM 17% | [3]; at 3.7 µM -2% | [3]; at 11.0 µM 12% | [4]; at 1.2 µM -7% | [4]; at 3.7 µM -4% | [4]; at 11.0 µM 2% | [5]; at 1.2 µM -7% | [5]; at 3.7 µM -6% | [5]; at 11.0 µM 10% | [6]; at 1.2 µM -9% | [6]; at 3.7 µM -5% | [6]; at 11.0 µM -3% | [7]; [16] -5% | [8]; at 1.2 µM -3% | [8]; at 3.7 µM 8% | [8]; at 11.0 µM 1% | [9]; [16] 37% | [10]; at 1.2 µM 8% | [10]; at 3.7 µM 14% | [10]; [16] 33% | [10]; at 11.0 µM 40% | [11]; at 1.2 µM -3% | [11]; at 3.7 µM -4% | [11]; at 11.0 µM -18% | [12]; at 1.2 µM 7% | [12]; at 3.7 µM 10% | [12]; at 11.0 µM 20% | [13]; at 1.2 µM -19% | [13]; at 3.7 µM -2% | [13]; at 11.0 µM -6% | [15]; at 1.2 µM -17% | [15]; at 3.7 µM 3% | [15]; at 11.0 µM 9%
